# According to the supplement of paper PMC3334620:
# Over roughly 33,000 sequences, “E-score (-0.5 to 0.5)” has its median near -0.011; the highest 2% begin near 0.28. Many of the other results were omitted from the sample, so the highest values are more common in it than they were.
# Biological target: T1, Gcr1 (UniProt P07261)
# T1 sequence: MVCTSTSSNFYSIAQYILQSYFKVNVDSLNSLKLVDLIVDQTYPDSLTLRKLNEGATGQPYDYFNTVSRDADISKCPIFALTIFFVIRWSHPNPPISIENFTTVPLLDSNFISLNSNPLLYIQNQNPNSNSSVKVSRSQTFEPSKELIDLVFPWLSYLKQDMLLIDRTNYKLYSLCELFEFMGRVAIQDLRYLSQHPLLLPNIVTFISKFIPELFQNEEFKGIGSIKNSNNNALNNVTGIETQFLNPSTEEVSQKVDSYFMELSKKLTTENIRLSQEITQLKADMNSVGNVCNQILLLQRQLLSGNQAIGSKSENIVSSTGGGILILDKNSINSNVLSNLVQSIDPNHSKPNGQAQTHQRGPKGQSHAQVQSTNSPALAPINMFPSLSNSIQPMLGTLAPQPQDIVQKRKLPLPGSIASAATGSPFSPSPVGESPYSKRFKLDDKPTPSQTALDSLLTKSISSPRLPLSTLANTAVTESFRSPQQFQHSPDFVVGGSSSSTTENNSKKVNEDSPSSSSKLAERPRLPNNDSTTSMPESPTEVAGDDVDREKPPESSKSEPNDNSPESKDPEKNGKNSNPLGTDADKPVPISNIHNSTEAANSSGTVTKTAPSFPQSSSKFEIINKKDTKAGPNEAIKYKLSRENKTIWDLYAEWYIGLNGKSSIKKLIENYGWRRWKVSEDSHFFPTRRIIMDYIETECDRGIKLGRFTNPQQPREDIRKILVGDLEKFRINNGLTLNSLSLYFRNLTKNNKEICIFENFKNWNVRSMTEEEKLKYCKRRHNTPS
# Assay: PBM E-score (8-mer binding enrichment) (E-score (-0.5 to 0.5)); higher = stronger / more preferred TF binding
# Conditions: protein concentration: 100 nM; construct: GST-full length
# Protocol: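 Universal 'all 10-mer' protein binding microarrays (Agilent AMADID 015681) probed with GST-tagged S. cerevisiae TFs (full-length or DBD) made by in vitro transcription/translation (PURExpress), about 100-200 nM. Bound TF was detected with fluorescent anti-GST. Each ungapped 8-mer (which stands for itself and its reverse complement) is scored by the PBM enrichment score (E-score), a modified Wilcoxon-Mann-Whitney statistic from -0.5 to +0.5, computed with the Universal PBM Analysis Suite. Scale: above 0.35 generally sequence-specific binding.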
row,Sequence,PBM E-score
1,CGGGCCGC,0.0123
2,CAGGCGCC,0.361
3,GAATGCGC,0.164
4,AGTTCCTG,0.0262
5,CGCTCGAC,-0.094
6,GAAAGGAA,0.0552
7,GAATGGAA,0.225
8,GATGCCAA,0.351
9,CAAATGGG,-0.0381
10,GTGGGAGA,0.0205
11,CAAATTGG,0.213
12,AGACGCTC,0.185
13,ATAATGGG,0.326
14,CCGCAGCC,0.223
15,AACGCTGA,-0.0701
16,TCTAAGAA,0.0856
17,ATACTAGA,0.0992
18,ATTGGAAC,0.221
19,CAATTTGG,0.222
20,AATAACGT,0.00611
21,GCGTCCTA,0.43
22,ACGTAGCC,0.14

row,Sequence,PBM E-score
1,AGTTGCCA,0.134
2,CGCAGCCC,0.324
3,CAGGAAGG,0.184
4,AGAAGCTA,0.338
5,ATCTAGCC,0.0906
6,CCTGGAAC,-0.0042
7,GACTTCCA,0.319
8,CGAGCTTC,0.371
9,GAGCATCC,0.398
10,GAAGAGCA,-0.0362
11,ACTCTTCT,0.0323
12,CCAAACAA,0.213
13,GATCACCA,-0.0057
14,CCACAATC,0.156
15,GCCCTGGA,-0.0767
16,GATTCCCA,0.334
17,TCCCTCAA,0.00435
18,GAGCACCC,0.329
19,CATCCAGA,0.268
20,CGGGCTTC,0.415
21,GCGTCCCA,0.282
22,GGCCCCCA,0.231

row,Sequence,PBM E-score
1,ATTTGGAG,0.0526
2,CTGGCAGA,0.0263
3,AGGTTCCG,0.205
4,AGAAGCCA,0.362
5,AGAGGAAG,0.385
6,GCACGCTA,-0.0819
7,AGCTTCGG,0.17
8,ACCCACTG,0.147
9,AGGAGCCT,0.109
10,ATTCCTGG,0.165
11,GCCGAATA,0.2
12,AATACTGG,0.369
13,CCTTCCCA,0.122
14,CATGCGGC,-0.0307
15,AGGCGCCG,0.354
16,AATTCCAG,0.274
17,GAGGCTGC,0.253
18,GTTCCAAC,0.0801
19,ACGAGCAC,-0.0665
20,AACCGGAA,0.2
21,AGTGGACA,-0.0203
22,AATCAGAC,0.0464

row,Sequence,PBM E-score
1,CTAATTTC,0.189
2,GGGGAGCA,-0.103
3,GAGGAAGA,0.171
4,GATGAGAA,-0.138
5,AAATTGGG,0.295
6,ACACAAAA,0.141
7,GTAATGGA,0.0927
8,GTGTTCCA,0.112
9,AAATCCAT,0.129
10,AGACGGAG,-0.0738
11,AATAGACG,0.286
12,GCGCCTGA,0.171
13,CGCAGCCA,0.365
14,CCGAAGCC,0.136
15,ACTACCCA,-0.135
16,GCTTCAAA,0.192
17,CCGTCTCG,-0.0715
18,CCCATTTA,0.293
19,GAGCACAC,-0.271
20,ACTGGTCC,-0.314
21,GTGTCCAA,0.0511
